Experimental data taken from PubChem BioAssay (Tox21).
A number with no mark means an inactive call. Records with an inconclusive call do not appear. Entries that show only a call come without a potency. Active and inactive are the calls of the source. Unless noted, calls come from the whole dose curve; as a rule, active = well fitted curve in the direction sought with a large enough effect in the repeat runs; inconclusive = weak or mixed curves; inactive = no such curve, though single readings can be large; an effect the other way counts as inactive or inconclusive.

Experiments:
[1] = qHTS assay for small molecules that induce genotoxicity in human embryonic kidney cells expressing luciferase-tagged ATAD5 (AID 651632); conditions: HEK293T ATAD5-luciferase induction, 16 h; series mostly up to 83.3 µM; note: nearly all actives have a fitted effect of over 15% in size
Method in brief: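 Reporter cells (HEK293T) express luciferase-tagged ATAD5, a protein that accumulates after DNA damage. Treat 16 hr at 37C/5% CO2, add Amplite, wait 30 min at RT, and read luminescence.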

[2] = qHTS assay for small molecule agonists of the p53 signaling pathway - cell viability (AID 651633; calls by dose curve; note: nearly all actives have a fitted effect of over 30% in size; note: potency is the fitted concentration of half-maximal effect); conditions: p53RE-bla HCT-116 viability, ATP luminescence, 16 h; series mostly up to 83.3 µM
Method in brief: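 p53RE-bla cells, seeded at 4,000 per well and rested 5 h at 37 C/5% CO2, received compounds in DMSO for 16 h at 37 C. CellTiter-Glo was then added, and luminescence was read after 30 min at room temperature to gauge cytotoxicity.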

[3] = qHTS assay for small molecules that induce genotoxicity in human embryonic kidney cells expressing luciferase-tagged ATAD5 - cell viability (AID 651634; calls by dose curve; note: nearly all actives have a fitted effect of over 25% in size; note: potency is the fitted concentration of half-maximal effect); conditions: HEK293T ATAD5-luc cells viability, CellTiter-Fluor, 15.5 h; series mostly up to 83.3 µM
Method in brief: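 Seeding of 2,000 HEK293T ATAD5-luciferase cells per well preceded pin-tool compound transfer. Plates sat 15.5 hr at 37C under 5% CO2, then fluorescence was read after 30 min with CellTiter-Fluor.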

[4] = qHTS assay for small molecule disruptors of the mitochondrial membrane potential - cell viability (AID 720634; calls by dose curve; note: nearly all actives have a fitted effect of over 20% in size; note: potency is the fitted concentration of half-maximal effect); conditions: HepG2 viability, ATP luminescence (CellTiter-Glo), 1 h; series mostly up to 83.2 µM
Method in brief: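 Measuring cytotoxicity alongside mitochondrial potential, the screen quantified ATP by luminescence in HepG2 cells after 1 hr compound incubation and a 30 min room-temperature CellTiter-Glo step.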

[5] = qHTS assay to test for compound auto fluorescence at 535 nm (green) in HepG2 cells (AID 720675); conditions: green autofluorescence 485/535 nm, 1 h; series mostly up to 91.3 µM
[6] = qHTS assay to test for compound auto fluorescence at 460 nm (blue) in HEK293 cells (AID 720678); conditions: blue autofluorescence 405/460 nm; series mostly up to 91.3 µM
Method in brief: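 Blue read-out at excitation 405 nm and emission 460 nm follows overnight compound exposure of HEK293 cells at 37C in 5% CO2. Activity is given as auto fluorescence equivalency to triamterene.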

[7] = qHTS assay to test for compound auto fluorescence at 590 nm (red) in HEK293 cells (AID 720679); conditions: red autofluorescence 540/590 nm; series mostly up to 91.3 µM
Method in brief: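 Red channel, Ex/Em 540/590nm; signal expressed as equivalency to Rose Bengal sodium. HEK293, 2,000 cells/well, 10% dialyzed FBS; 23 nL compound pinned after 4-5 hr attachment; overnight 37C/5% CO2 before reading.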

[8] = qHTS assay to test for compound auto fluorescence at 535 nm (green) in HEK293 cells (AID 720680); conditions: green autofluorescence 485/535 nm; series mostly up to 91.3 µM
[9] = qHTS assay to test for compound auto fluorescence at 460 nm (blue) in HEK293 cell free culture (AID 720681); conditions: cell-free medium, autofluorescence 405/460 nm (blue); series mostly up to 91.3 µM
Method in brief: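 Test compounds were pinned into cell-free culture medium (DMEM with 10% FBS) and fluorescence was read directly at Ex/Em 405/460 nm. Signals were expressed as fluorescence equivalents of triamterene, with DMSO vehicle as control.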

[10] = qHTS assay to test for compound auto fluorescence at 535 nm (green) in HEK293 cell free culture (AID 720682); conditions: cell-free medium, green autofluorescence 485/535 nm, active compounds read high; series mostly up to 91.3 µM
Method in brief: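 Measurement is a direct plate read of green fluorescence (485 nm in, 535 nm out) after compound addition to serum-supplemented DMEM lacking cells, with fluorescein used to express intensities.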

[11] = qHTS assay to test for compound auto fluorescence at 590 nm (red) in HEK293 cell free culture (AID 720683); conditions: cell-free medium autofluorescence, Ex540/Em590 red; series mostly up to 91.3 µM
Method in brief: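 Tox21 10K library compounds were pinned into cell-free DMEM with 10% FBS and fluorescence was read at excitation 540 nm. Activity is expressed as Rose Bengal sodium equivalency.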

[12] = qHTS assay to test for compound auto fluorescence at 590 nm (red) in HepG2 cell free culture (AID 720684); conditions: cell-free medium autofluorescence, red 540/590 nm; series mostly up to 91.3 µM
Method in brief: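 Measured in medium alone (MEM containing 10% FBS) following pintool addition of compound; emission at 590 nm with 540 nm excitation, referenced to Rose Bengal sodium.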

[13] = qHTS assay to test for compound auto fluorescence at 460 nm (blue) in HepG2 cell free culture (AID 720685); conditions: Cell-free culture medium, blue autofluorescence 405/460 nm; series mostly up to 91.3 µM
Method in brief: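 Compound (23 nL) or DMSO pinned into cell-free MEM with 10% FBS; blue fluorescence read at 405/460 nm excitation/emission, expressed as auto-fluorescence equivalency to triamterene.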

[14] = qHTS assay to test for compound auto fluorescence at 535 nm (green) in HepG2 cell free culture (AID 720686); conditions: Cell-free medium, green autofluorescence 485/535 nm; series mostly up to 91.3 µM
[15] = qHTS assay to test for compound auto fluorescence at 460 nm (blue) in HepG2 cells (AID 720687); conditions: autofluorescence 405/460 nm, 1 h; series mostly up to 91.3 µM
Method in brief: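 Cells (2,000/well in MEM with 10% FBS) attached overnight at 37 C, then were exposed to compound or DMSO for 1 hr at 37 C, 5% CO2. Fluorescence read at Ex/Em 405/460 nm, expressed as triamterene-equivalent signal.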

[16] = qHTS assay to test for compound auto fluorescence at 590 nm (red) in HepG2 cells (AID 720674); conditions: HepG2 autofluorescence, red 540/590 nm, 1 h; series mostly up to 91.3 µM
Method in brief: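 Compound auto-fluorescence is scored relative to Rose Bengal sodium, measured at 540/590 nm in live HepG2 cultures after 1 hr compound contact (37 C, 5% CO2).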

[17] = target: Glucocorticoid receptor (Homo sapiens) (UniProt P04150); assay: qHTS assay to identify small molecule agonists of the glucocorticoid receptor (GR) signaling pathway (AID 720691; active = well fitted activation curve with a large enough effect in the signal ratio in the repeat runs, not every such curve was filed as active; the % refers to the signal ratio); conditions: GR-bla HeLa, beta-lactamase reporter ratio, 18 h; activation: at 62.4 µM (top of the series) unless noted
Glucocorticoid receptor (Homo sapiens), sequence (P04150 whole entry, looked up): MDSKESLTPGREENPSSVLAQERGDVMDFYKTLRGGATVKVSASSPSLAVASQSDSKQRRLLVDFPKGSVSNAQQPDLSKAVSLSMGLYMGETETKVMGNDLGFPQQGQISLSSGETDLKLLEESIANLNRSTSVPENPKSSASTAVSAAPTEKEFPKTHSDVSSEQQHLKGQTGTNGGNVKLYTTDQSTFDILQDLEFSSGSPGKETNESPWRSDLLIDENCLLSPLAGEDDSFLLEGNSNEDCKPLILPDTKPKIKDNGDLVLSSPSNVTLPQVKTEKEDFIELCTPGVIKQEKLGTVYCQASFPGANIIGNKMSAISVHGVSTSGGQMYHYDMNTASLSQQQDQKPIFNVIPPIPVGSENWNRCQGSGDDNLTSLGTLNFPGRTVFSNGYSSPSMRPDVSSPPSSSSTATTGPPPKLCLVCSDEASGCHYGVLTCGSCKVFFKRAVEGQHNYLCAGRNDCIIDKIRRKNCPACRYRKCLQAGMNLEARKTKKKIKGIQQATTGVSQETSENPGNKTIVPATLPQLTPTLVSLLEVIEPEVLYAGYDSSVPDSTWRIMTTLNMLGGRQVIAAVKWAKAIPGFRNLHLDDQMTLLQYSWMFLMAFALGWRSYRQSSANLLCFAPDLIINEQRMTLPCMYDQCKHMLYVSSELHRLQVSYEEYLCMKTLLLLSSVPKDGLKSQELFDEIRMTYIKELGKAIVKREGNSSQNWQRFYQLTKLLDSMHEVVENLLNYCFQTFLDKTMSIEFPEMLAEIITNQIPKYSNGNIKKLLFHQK
Method in brief: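 Reporter read-out: fluorescence intensity following 2 h room-temperature LiveBLAzer B/G FRET substrate loading. Prior step: GR-bla HeLa cells held 4 h, then treated 18 h at 37 C.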

[18] = target: Glucocorticoid receptor (Homo sapiens) (UniProt P04150); assay: qHTS assay to identify small molecule antagonists of the glucocorticoid receptor (GR) signaling pathway (AID 720692; active = well fitted inhibition curve with a large enough effect in the signal ratio in the repeat runs, not every such curve was filed as active; the % refers to the signal ratio); conditions: GR-bla HeLa, beta-lactamase FRET ratio, dexamethasone-stimulated, 18 h; series mostly up to 58.5 µM
Method in brief: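 Dexamethasone (5 nM final) stimulated a stably integrated GRE-beta-lactamase reporter in HeLa cells during 18 h co-incubation with compounds; signal was quantified as fluorescence intensity of B/G FRET substrate after 2 h.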

Row | Compound | Potency [1] | Potency [2] | Potency [3] | Potency [4] | Potency [5] | outcome [6] | Potency [7] | outcome [8] | outcome [9] | outcome [10] | Potency [11] | Potency [12] | outcome [13] | Potency [14] | outcome [15] | Potency [16] | Potency [17] | Potency [18]
1 | CCCCCCCCCCCCCCCCOS(=O)(=O)O | inactive | inactive | inactive | inactive | inactive | inactive | inactive | inactive | inactive | inactive | inactive | inactive | inactive | inactive | inactive | – | – | –
2 | C=C(C)C(=O)OCC | inactive | inactive | inactive | inactive | inactive | inactive | inactive | inactive | inactive | inactive | inactive | inactive | inactive | inactive | inactive | inactive | inactive | inactive
3 | CCC(Cl)CCC(Cl)C(Cl)CC(Cl)C(Cl)C(Cl)CCl (centres undefined) | inactive | inactive | inactive | inactive | inactive | inactive | inactive | inactive | inactive | – | inactive | inactive | inactive | inactive | – | inactive | inactive | –
4 | O=P(O)(OCc1ccccc1)OCc1ccccc1 | inactive | inactive | inactive | inactive | inactive | inactive | inactive | – | inactive | inactive | inactive | inactive | inactive | inactive | inactive | inactive | – | –
5 | O=C1[C@H]2CCCC[C@H]2C(=O)N1CCCCN1CCN(c2nsc3ccccc23)CC1 | inactive | inactive | inactive | inactive | inactive | inactive | – | inactive | inactive | inactive | – | inactive | inactive | inactive | inactive | – | – | –
6 | CCCCCCCCCOS(=O)(=O)O | inactive | inactive | inactive | inactive | inactive | inactive | inactive | inactive | inactive | – | inactive | inactive | inactive | inactive | inactive | – | – | –
7 | C=C(C)C(=O)OCCO | inactive | inactive | inactive | inactive | inactive | inactive | inactive | inactive | inactive | inactive | inactive | inactive | inactive | inactive | inactive | inactive | inactive | –
8 | CCOC(=O)C(F)(F)F | inactive | inactive | inactive | inactive | inactive | inactive | inactive | – | inactive | – | inactive | inactive | inactive | inactive | inactive | – | – | inactive
9 | c1ccc(CNCCNCc2ccccc2)cc1 | inactive | inactive | inactive | inactive | inactive | inactive | inactive | inactive | inactive | inactive | inactive | inactive | inactive | inactive | – | inactive | inactive | –
10 | CCCCC | inactive | inactive | inactive | inactive | inactive | inactive | inactive | inactive | inactive | inactive | inactive | inactive | inactive | inactive | – | inactive | inactive | inactive
11 | CCCCCCCCCCCc1ccccc1 | inactive | inactive | inactive | inactive | inactive | inactive | inactive | inactive | inactive | inactive | inactive | inactive | inactive | inactive | inactive | inactive | inactive | –
12 | O=C(O)c1ccc(S(=O)(=O)O)cc1C(=O)O | inactive | inactive | inactive | inactive | inactive | inactive | – | inactive | inactive | inactive | inactive | inactive | inactive | inactive | inactive | inactive | – | –
13 | CCCCCCCCCCCCN1CCCCCC1=O | inactive | 15.4 µM (active) | 61.1 µM (active) | 27.3 µM (active) | inactive | inactive | inactive | inactive | inactive | – | inactive | inactive | inactive | inactive | inactive | inactive | – | –
14 | O=C(Cl)c1cc(C(=O)Cl)cc(C(=O)Cl)c1 | inactive | inactive | inactive | inactive | inactive | inactive | inactive | inactive | inactive | inactive | inactive | inactive | inactive | inactive | inactive | – | – | –
15 | CCOc1ccc(N=Nc2ccc(/C=C/c3ccc(N=Nc4ccc(OCC)cc4)cc3S(=O)(=O)O)c(S(=O)(=O)O)c2)cc1 | inactive | inactive | 42.6 µM (active) | inactive | inactive | inactive | inactive | inactive | – | inactive | inactive | inactive | inactive | inactive | inactive | inactive | inactive | inactive
16 | CC(C)(COC(=O)c1ccccc1)COC(=O)c1ccccc1 | inactive | inactive | inactive | inactive | inactive | inactive | inactive | inactive | inactive | inactive | – | inactive | inactive | inactive | inactive | inactive | inactive | –
